In the library only some 0.35% were active in any assay of this set; here they are far more common.
MBNL1-CUG inh: inhibitors of human MBNL1 binding to CUG repeat RNA; Q9NR56; TR-FRET MBNL1-His/biotin-(CUG)12 binding, 665/545 ratio; Potency, µM (titrated, usually from 57.5 µM), for inactives: at the top dose activity change, negative = inhibition, most hits filed as inhibitors; 280,000 tested, 0.036% active; AID 2675; active means well fitted inhibition curve with a large enough effect in the signal ratio, with a control signal flat, not every such curve was filed as active; inconclusive means small, poorly fitted or top-dose-only effect, or effect the other way, or a change in a side signal; inactive means no such curve, though single readings can be large or run the other way; the % refers to the signal ratio; further: potency means the concentration at half of the fitted maximal effect; on the % scale 0 is the no-effect control and ±100 the full control effect
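Inhibition of protein-RNA binding appears as loss of TR-FRET between terbium anti-His antibody on MBNL1-His and streptavidin-XL665 on biotin-(CUG)12. Activity is normalized to buffer-only and uninhibited-complex controls.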
TRPV1 PAM: enhances activation of the human vanilloid receptor TRPV1 | Q8NER1 | AID 540277 | potentiation, % at 8.33 µM | TRPV1-expressing cells, Fluo-8 calcium influx, capsaicin EC20 potentiation | 320,000 tested, 0.02% active; in the data active means potentiation above about 80%; inconclusive means between about 30% and that limit; further: 0% is about no effect
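TRPV1-expressing cells were cultured overnight at 35.5C and loaded with Fluo-8 calcium dye for 40 to 90 min at room temperature. After a 10 s baseline, compound was added and calcium influx was read kinetically for 3 min (ex 480/em 520 nm).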
TCR act: T cell receptor activation | primary human leukocytes, anti-CD3, IL-2 HTRF, 48 h | Potency, µM (series often up to 9.22 µM), for inactives: at the highest dose activation of IL-2 secretion, hits mostly activators | 330,000 tested, under 10 active | AID 504894; further: % of control where 0% means no effect
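48 hr co-incubation of compounds, a-CD3 beads and primary human leukocytes; IL-2 quantified homogeneously by HTRF with anti-IL-2 K and d2 conjugates.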
TRPV1 agonist: activates the human vanilloid receptor TRPV1. activation, % at 8.33 µM. 320,000 tested, 0.19% active. Q8NER1. AID 540275. TRPV1-expressing cells, Fluo-8 calcium influx, agonist mode; in the data active means activation above about 80%; inconclusive means between about 30% and that limit; further: 0% is about no effect
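Cells expressing TRPV1 were dye-loaded with Fluo-8 and read kinetically: 10 s baseline, 3 min after compound (agonist portion), then 2 min after EC20 capsaicin (allosteric enhancer portion). Calcium-bound dye fluorescence at 480/520 nm.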
KinaseGlo FLuc: Kinase-Glo luciferase inhibition (counter-screen). Potency, µM (titrated, usually from 38.3 µM), without a hit: top-dose activity change, negative = inhibition, actives largely listed as inhibitors. Q27757. 200,000 tested, 0.28% active. Kinase-Glo luciferase, ATP luminescence, 8 min; further: potency means the concentration at half of the fitted maximal effect; on the % scale 0 is the no-effect control and ±100 the full control effect; nearly all actives have a fitted effect of over 60% in size
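Light output from Kinase-Glo luciferase with luciferin and 10 uM ATP in 50 mM imidazole pH 7.2, KCl, MgCl2, Tween 20, BSA; compound pin-delivered, 8-min ambient incubation, then luminescence read.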
CBFb-RUNX1 inh: blocks binding between human CBF-beta and RUNX1; Q01196+Q13951; AlphaScreen CBFb-His/RUNX1-biotin binding, biochemical; Potency, µM (titrated, usually from 59.8 µM), inactives show at the highest dose activity, negative = inhibition, actives largely listed as inhibitors; 230,000 tested, under 10 active; AID 1477; further: % of control where 0% means no effect
Target sequence (Q01196 whole entry, looked up): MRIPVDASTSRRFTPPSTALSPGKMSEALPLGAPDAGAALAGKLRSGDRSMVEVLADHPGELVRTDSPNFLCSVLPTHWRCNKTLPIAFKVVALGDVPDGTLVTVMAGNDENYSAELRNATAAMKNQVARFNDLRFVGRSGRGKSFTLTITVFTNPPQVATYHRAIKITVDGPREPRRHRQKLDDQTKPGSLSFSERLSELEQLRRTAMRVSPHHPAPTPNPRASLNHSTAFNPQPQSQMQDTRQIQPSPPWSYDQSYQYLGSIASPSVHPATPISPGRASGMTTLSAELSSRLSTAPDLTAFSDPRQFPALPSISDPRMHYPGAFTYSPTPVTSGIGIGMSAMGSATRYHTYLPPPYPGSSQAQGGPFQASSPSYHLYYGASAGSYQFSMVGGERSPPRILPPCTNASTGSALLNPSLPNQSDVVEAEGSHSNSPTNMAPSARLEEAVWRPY
Target sequence (Q13951 whole entry, looked up): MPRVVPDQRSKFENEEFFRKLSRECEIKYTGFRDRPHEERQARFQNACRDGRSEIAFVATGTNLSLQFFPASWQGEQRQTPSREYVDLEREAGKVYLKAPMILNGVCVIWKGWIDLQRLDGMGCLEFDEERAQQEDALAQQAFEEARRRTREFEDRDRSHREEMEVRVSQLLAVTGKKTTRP
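AlphaScreen binding: CBFb-His and RUNX1-biotin (30 nM each) preincubated 20 min, compound added for 15 min, then nickel and streptavidin beads for 90 min, all at room temperature. Disruption of the interaction by any mechanism counts as activity.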
An asterisk follows results filed as active; ? = inconclusive; · = no result shown; [ ] = dose if it differs, or a comment. Unless noted, the call rests on the fitted dose curve; in most records, active means well fitted curve in the direction sought with a large enough effect; inconclusive means small, poorly fitted or top-dose-only effect, or another doubt; inactive means no such curve, though single readings can be large; an effect the other way counts as inactive or inconclusive.

SMILES	MBNL1-CUG inh	TRPV1 PAM	TCR act	TRPV1 agonist	KinaseGlo FLuc	CBFb-RUNX1 inh
CN=CC1=C(O)c2ccccc2C1=O	15.4%	-2.6	0.4%	-5.3	-0.7%	1.4%
Cc1ccc(C2=C(Cl)C(=O)C(c3ccc(C)cc3)=C(Cl)C2=O)cc1	·	·	·	·	1.6%[7.66 µM]	·
CC(C)(C)S(=O)(=O)c1cnc2c(S(=O)(=O)c3ccccc3)cnn2c1N	-0.4%	2.1	-3.9%	-1.3	0.9%	4.2%
C[C@@]12CC[C@@H]3[C@H](CCC4=CC(=O)CC[C@]43C)[C@@H]1CC[C@@H]2C(=O)COS(=O)(=O)c1ccc(Br)cc1	·	·	·	·	-0.9%[7.66 µM]	·
O=C1C(C=Nc2ccccc2O)=C(O)c2ccccc21	?	2.5	·	-3.8	10µM*	-4.7%
Oc1ccc(Cl)cc1N=Nc1ccccc1	1.6%	-4.6	-1.4%	5.1	·	·
CCc1ccc(NC(=O)c2cc(C(C)C)on2)cc1	-6.5%	-17.2	14.7%	82.1*	-16.6%	2.2%
CCOCCOCC	·	·	·	·	·	10.6%[21.7 µM]
O=C(N/N=C/c1ccc(Cl)cc1)c1n[nH]c2c1CCCC2	0.8%	-16.1	-1.5%	?	·	8.5%
CCOc1ccc(Nc2ncnc3c2cnn3C)cc1	-6.0%	-9.9	-8.4%	?	·	·
CCCOc1ccc(/C=N/NC(=S)Nc2ccccc2[N+](=O)[O-])c(O)c1	-4.0%	-14.0	-0.4%[46.1 µM]	0.3	-10.8%	18.4%
Cc1ccc(N2CCN(C(=O)N3CCCC3)CC2)cc1C	-4.6%	-22.3	0.5%	93.5*	-4.0%	-7.1%
COC(=O)c1cc(=O)c(O)c2c(O)c(O)ccc2c1	·	·	·	·	-3.2%	·
C[C@H](C(=O)c1ccccc1)C(c1ccccc1)N1CCOCC1 (stereo not given in full)	·	·	·	·	0.8%[7.66 µM]	·
COc1ccc(Br)cc1/C=N/n1c(-c2ccccc2)n[nH]c1=S	-7.9%	80.3*	-1.8%	-6.4	·	·
CSc1ccc(/C=C/C(=O)Nc2ccccc2)cc1	-5.3%	3.8	-8.1%	89.7*	12.6µM*	-7.6%
N=C1/C(=C\c2coc3ccccc3c2=O)C(=O)N=C2SC(c3ccncc3)=NN12	?	-18.2	7.4%	91.0*	·	-21.4%
CCCOc1ccc(/C=N/Nc2ccccc2[N+](=O)[O-])c(O)c1	-7.9%	-5.5	-1.0%[46.1 µM]	-2.9	8.91µM*	-2.7%
O=C(/C=C/c1ccc(Cl)c(Cl)c1)Nc1cccnc1	·	·	9.1%	·	·	·
O=C(O)[C@@H]1[C@@H]2O[C@H]([C@@H](Br)[C@H]2Br)[C@H]1C(=O)O	·	·	·	·	-1.0%[7.66 µM]	·
Cc1ccc(C(C)NC(=S)NCc2ccc(F)cc2)cc1C (stereo not given)	-1.0%	1.1	9.7%	80.1*	·	·
CCN1N=C(c2ccccc2)Cn2c1nc1ccccc12	19.0%	-14.2	-1.6%	89.6*	-2.7%	?
O=C(NCCCc1ccccc1)c1ccc(F)cc1	2.6%	-27.9	·	87.6*	·	·
CN1\C(=C/C=C/C=C/C=[N+](C)C)C(C)(C)c2ccccc21	?	-11.9	-11.4%	?	11.2µM*	-22.5%
Cc1cccc(NC(=S)NC(=O)Cc2ccccc2)c1C	-6.6%	8.5	-1.0%	?	·	·
SMILES	MBNL1-CUG inh	TRPV1 PAM	TCR act	TRPV1 agonist	KinaseGlo FLuc	CBFb-RUNX1 inh
COC(=O)c1sccc1N/N=C/c1cccc(OC)c1O	·	-3.5	2.0%	14.6	10µM*	10.1%
O=C(Nc1ccc2c(c1)OCO2)C1CCN(C(=O)CSc2ncnc3ccccc23)CC1	-0.1%	-7.7	4.9%	80.8*	5.8%	-8.5%
O=c1[nH]c(SCc2c(Cl)c(Cl)c(Cl)c(Cl)c2Cl)nc(=S)[nH]1	·	·	·	·	-1.2%[7.66 µM]	·
O=C(c1ccc(Cc2nc3ccccc3[nH]2)cc1)N1CCOCC1	·	·	·	·	-1.1%	·
CC(/C=N/N1CCN(c2ccccc2)CC1)=C\c1ccco1	-7.3%	11.0	-0.1%	0.0	7.94µM*	-16.5%
CN(C)c1ccc(/C=C/C(=O)c2ccc(O)cc2)cc1	·	·	-7.5%	·	·	·
N#Cc1c(-c2ccccc2)nc(SCC(=O)N(c2ccccc2)c2ccccc2)[nH]c1=O	?	25.0	-5.1%[46.1 µM]	3.3	0.1%	-5.9%
CCCCC(CC)COCC1CO1 (stereo not given)	·	·	·	·	·	5.3%[21.7 µM]
COc1ccc(N=C(C)C2=C(O)c3ccccc3C2=O)cc1	?	-23.3	-0.8%[46.1 µM]	27.6	-8.9%	-10.0%
O=C1C(C=Nc2ccccc2)=C(O)c2ccccc21	?	-6.8	2.0%	12.4	12.6µM*	-0.7%
CO[Si](CCCNCCC[Si](OC)(OC)OC)(OC)OC	·	·	·	·	·	12.8%[21.7 µM]
Nc1cc(C(=O)O)c(O)c(S(=O)(=O)O)c1	·	·	·	·	·	-7.2%[21.7 µM]
CCOc1ccc2nc(NC(=O)c3ccco3)sc2c1	0.1%	-8.9	-1.1%	?	·	·
Cc1cccc(N2CCN(C(=O)N3CCCCC3)CC2)c1C	-1.3%	-1.6	0.7%	82.0*	-0.5%	4.6%
Cc1ccc(F)cc1-c1ccc(C(=O)N=C(N)N)o1	·	·	·	·	·	14.7%
Cc1ccc2c(c1)Cc1nc3ccccc3nc1-2	?	-28.8	2.2%	28.9	8.91µM*	25.9%
Cc1ccc(C(=O)/C=C/Nc2ccccc2C(N)=O)cc1	?	4.2	8.5%	-0.9	11.2µM*	0.3%
Cc1nc2c(S(=O)(=O)c3ccccc3)cnn2c(C)c1C	-1.8%	82.2*	·	1.7	-0.7%	-6.1%
CCOC(=O)c1[nH]c(=O)[nH]c1CSc1ccccn1	-7.4%	-4.9	3.6%	1.4	3.7%	2.8%
CCOc1ccc2nc(NC(=O)c3ccoc3C)sc2c1	1.3%	?	0.8%	0.0	2.82µM*	-11.0%
O=c1c(Cl)c(NCCCO)cnn1-c1nc2ccccc2[nH]1	?	-4.3	-4.8%	2.8	11.2µM*	-1.3%
CC(=O)Nc1ccc(Nc2ncnc3c2cnn3-c2ccc(C)cc2C)cc1	-0.7%	-17.4	-58.7%	87.4*	-3.4%	-5.7%
CN(C(=O)COC(=O)c1cccnc1Nc1ccccc1F)C1CCS(=O)(=O)C1 (stereo not given)	-5.3%	-22.1	10.2%[46.1 µM]	2.1	-21.2%	-3.0%
CN(N=O)c1ccc(/C=C\c2ccnc3ccccc23)cc1	·	·	·	·	-6.6%[7.66 µM]	·
CC[N+](CC)(CC)CC(=O)Nc1ccc(SC(F)F)cc1	0.1%	22.7	-9.8%	-1.6	-0.6%	11.6%
Cc1ccc(O)c(N=Nc2ccccc2)n1	?	·	-1.7%	·	2.82µM*	9.6%

Assay outcomes from PubChem.
